Hits are enriched below; roughly 7.3% of the tested compounds scored in any of these assays.
FLuc modulator: counter-screen for miR-21 project: firefly luciferase inhibitors or activators | P08659 | purified FLuc, Km substrates, luminescence inhibition | Potency, µM (titrated, usually from 57.5 µM), actives largely listed as inhibitors | actives 6.9% (n = 360,000); note: nearly all actives have a fitted effect of over 55% in size
Target sequence (P08659 whole entry, looked up): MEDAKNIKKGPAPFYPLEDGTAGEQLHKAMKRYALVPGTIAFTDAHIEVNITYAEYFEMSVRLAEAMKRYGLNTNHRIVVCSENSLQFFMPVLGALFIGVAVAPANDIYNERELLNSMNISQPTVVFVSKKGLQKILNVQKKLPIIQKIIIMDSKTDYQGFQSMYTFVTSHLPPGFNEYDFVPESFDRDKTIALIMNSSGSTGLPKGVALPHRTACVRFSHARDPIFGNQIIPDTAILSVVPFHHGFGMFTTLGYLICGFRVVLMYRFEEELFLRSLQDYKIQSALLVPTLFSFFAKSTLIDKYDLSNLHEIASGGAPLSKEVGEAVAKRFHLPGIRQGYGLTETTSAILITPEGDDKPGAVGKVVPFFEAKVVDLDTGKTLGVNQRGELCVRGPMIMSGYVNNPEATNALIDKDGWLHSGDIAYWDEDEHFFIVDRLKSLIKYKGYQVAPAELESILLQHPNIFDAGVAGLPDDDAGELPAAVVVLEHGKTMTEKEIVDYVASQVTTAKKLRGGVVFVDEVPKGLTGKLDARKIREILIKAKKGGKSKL
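Purified P. pyralis luciferase (10nM final) with 10uM D-luciferin and 10uM ATP (Km levels) in 50mM Tris acetate pH 7.5, 10mM Mg acetate, 0.01% Tween-20, 0.05% BSA; qHTS 6-point titration, ~60 µM downward; luminescence read.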
SMN2 splice enh: increases expression of the SMN2 splice variant | HEK293 SMN2-luciferase splicing reporter, luminescence, 30-36 h | Potency, µM (titrated, usually from 46.1 µM), most hits filed as activators | actives 2.8% (n = 210,000) | AID 1458; note: nearly all actives have a fitted effect of over 55% in size
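qHTS luciferase splicing reporter: luminescence rises when SMN2 exon 7 is included in transfected HEK293 cells. Compound exposure lasted 30-36 h at 37C, with 4.5 mM final sodium butyrate as control, followed by a ONE-Glo read.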
NPC1 promoter act: activates the NPC1 promoter; actives 2.4% (n = 320,000); Potency, µM (doses to about 9.22 µM), hits mostly activators; Huh7 NPC1 promoter luciferase reporter, 24 h; note: nearly all actives have a fitted effect of over 60% in size
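Stable NPC1-promoter luciferase Huh7 line; cpd (DMSO) 24 h, 37 °C, 5% CO2; Amplite luciferase reagent 10 min RT; luminescence readout. qHTS format.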
ELG1 genotox: induces genotoxicity in HEK293T cells with luciferase-tagged ELG1; actives 1.3% (n = 330,000); HEK293T ELG1-luciferase reporter, luminescence, 16 h; Potency, µM (doses to about 46 µM), hits mostly activators; AID 504466; note: nearly all actives have a fitted effect of over 60% in size
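Cells (2,000/well) expressing the ELG1-luciferase fusion are dosed by pin tool and kept 16 hr at 37 °C, 5% CO2. Signal comes from ONE-Glo luciferase reagent after 30 min at room temperature.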
Luc counter: Kinase-Glo luciferase inhibition (counter-screen); Kinase-Glo luciferase, ATP luminescence, 8 min; Potency, µM (series often up to 38.3 µM), actives largely listed as inhibitors; actives 0.28% (n = 200,000); AID 1379; note: nearly all actives have a fitted effect of over 60% in size
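Substrate mix (final 50 mM imidazole pH 7.2, 50 mM KCl, 7 mM MgCl2, 10 uM ATP, 0.01% Tween 20, 0.05% BSA) plus pin-tool compound, then Kinase-Glo detection mix; 8 min ambient, luminescence read.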
Rab9 prom act: activators of Rab9 promoter; AID 485297; Potency, µM (highest dose often 9.22 µM), most hits filed as activators; Huh7 Rab9 promoter-luciferase reporter, luminescence, 24 h; actives 2.8% (n = 320,000); note: nearly all actives have a fitted effect of over 60% in size
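Using Huh7 cells stably transfected with Rab9 promoter–luciferase, compounds were incubated 24 h at 37 °C, 5% CO2; luciferase luminescence was read 10 min after reagent addition.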
Numbers stand for hits; - = inactive; ? = inconclusive; . = no result given; [ ] = another dose, or the depositor's remark. Calls come from the whole dose curve; as a rule, active = well fitted curve in the direction sought with a large enough effect; inconclusive = small, poorly fitted or top-dose-only effect, or another doubt; inactive = no such curve, though single readings can be large; an effect the other way counts as inactive or inconclusive.

SMILES | FLuc modulator | SMN2 splice enh | NPC1 promoter act | ELG1 genotox | Luc counter | Rab9 prom act
COc1ccc(OC)c2[nH]c(=O)c(CCNC(=O)c3ccc(S(=O)(=O)N4CCCCC4)cc3)cc12 | - | - | - | - | - | -
O=c1c2ccccc2nc2c3ccccc3cnn12 | ? | ? | ? | ? | - | 2.2µM
CC1CCC(NC(=O)Cn2cc3c(n2)CCCC3)CC1 (stereo unspecified) | ? | - | ? | 7.3µM | - | ?
CC1CCN(CCNC(=O)C2CCCN(S(=O)(=O)c3cccc4nonc34)C2)CC1 (stereo unspecified) | - | - | - | - | - | -
O=C(COC(=O)c1ccc[nH]c1=O)c1ccc(Cl)s1 | 15.1µM | - | - | - | - | -
Fc1ccc(CSc2ccc(-c3ccco3)nn2)cc1 | 4.78µM | 22.4µM | 3.16µM | ? | - | 3.16µM
Cc1cccc(NC(=O)CSc2nnc(N)s2)c1 | - | ? | . | . | . | .
Cc1ccc(C(=O)NC2CCSC2=O)cc1 (stereo unspecified) | - | - | - | - | - | -
N/C(=N\OS(=O)(=O)c1ccc(Cl)cc1)c1ccccn1 | - | - | - | 23µM | - | -
COc1ccc2c(c1)c(=O)cc(-c1ccccc1)n2C | 24µM | ? | - | ? | - | -
C/C(NC(=O)c1cccs1)=C1\C(=O)C[C@@H]2[C@H]1C2(C)C | 15µM | . | ? | ? | . | ?
CCOC(=O)Cc1csc(NC(=O)Nc2cccc(Cl)c2)n1 | 5.36µM | - | - | - | - | -
Cc1ccc(N(CC(=O)NCCc2ccc(F)cc2)S(=O)(=O)c2ccc(Cl)c([N+](=O)[O-])c2)c(C)c1 | - | - | - | - | - | -
CC(=O)Nc1c2c(nn1-c1ccccc1)CS(=O)C2 (stereo unspecified) | - | . | - | -[9.26 µM] | . | -
O=C1C=C(c2ccc(-c3ccccc3)c(F)c2)C[C@@H](c2ccc(Cl)cc2)C1 | - | . | - | - | . | -
CCOc1ccccc1OC(=O)c1cc2ccccc2oc1=O | ? | - | - | - | - | -
O=C(COC(=O)c1ccc2c(c1)OCO2)NC1CCS(=O)(=O)C1 (stereo unspecified) | - | - | - | - | - | -
CCOC(=O)N1CCN(C(=O)CSc2nnc(-c3ccc(C)c(C)c3)o2)CC1 | ? | - | - | - | - | -
CN(Cc1cccs1)C(=O)CNC(=O)c1ccco1 | - | . | - | ? | . | ?
COc1ccc(-c2cc3ccc(OCC(C)=O)cc3oc2=O)cc1OC | 15.1µM | . | 3.98µM | ? | . | 2µM
COc1ccc(-c2nc(-c3cccs3)c(-c3cccs3)[nH]2)cc1O | 17µM | - | - | - | - | -
Cc1cccc(-c2cnn(-c3ccccc3)c2N)c1 | 6.75µM | . | ? | ? | . | 3.55µM
COc1ccc(NC(=O)c2oc3ccccc3c2NC(=O)c2cc3ccccc3o2)cc1 | ? | - | . | . | . | .
Cc1cc(=O)oc2cc3c(cc12)OCCN3 | - | - | - | - | - | -
O=C1NN(c2ccccc2)C(=O)/C1=C/c1cccs1 | 19µM | - | - | - | - | -
SMILES | FLuc modulator | SMN2 splice enh | NPC1 promoter act | ELG1 genotox | Luc counter | Rab9 prom act
COc1ccc(/C=N/NC(=O)CCN2CCCCC2c2cccnc2)cc1Cn1cc([N+](=O)[O-])cn1 (stereo unspecified) | - | . | - | - | . | -
O=C(CCCN1C(=O)/C(=C/c2ccc(F)cc2)SC1=S)NCCCn1ccnc1 | ? | . | - | - | . | -
O=c1cc(CN2CCc3ccccc3C2)nc2sccn12 | - | - | - | - | - | -
CCOc1ccc(/C=C/C(=O)Nc2cccc(C(C)=O)c2)cc1 | 1.2µM | ? | ? | - | - | ?
COc1ccc(C(=O)Nc2nc3c(s2)Cc2cc(OC)ccc2-3)cc1 | ? | - | - | - | - | -
CC(C)C(=O)Nc1ccc(NC(=O)c2ccc([N+](=O)[O-])cc2Cl)cc1 | - | - | - | - | - | -
CCCCN(C)CCCNC(=O)C1CCN(c2nc3ccc(CC)cc3s2)CC1 | 15µM | - | . | . | . | .
O=C(/C=C\Nc1ccc2c(c1)OCO2)c1cccs1 | 0.12µM | . | 1.4µM | 1µM | 13µM | 0.56µM
O=C(NCc1cccnc1)c1cc(-c2ccccc2)on1 | ? | 16µM | - | 21µM | - | ?
CNc1ncnc2c1ncn2[C@@H]1O[C@H](CO)[C@@H](O)[C@H]1O | - | - | - | 16.4µM | . | -
Nc1n[nH]c(N)c1N=Nc1cccc(F)c1 | 24µM | - | - | - | - | -
COC(=O)C1C(=O)c2c([nH]c(C(=O)OC3CCCCCC3)c2C)CC1C (stereo unspecified) | ? | ? | ? | 18µM | - | ?
Cc1ccc(C(=O)C(NC(=O)c2ccco2)N2CCOCC2)cc1 (stereo unspecified) | - | 13µM | ? | 18µM | - | ?
CCCOc1cccc(/C=N/NC(=O)c2csc(C)c2C)c1 | 4.8µM | - | - | - | - | -
O=C(Nc1ccc2c(c1)OCO2)c1cc(C2CC2)on1 | 4.26µM | 11.2µM | 1.58µM | 2.06µM | - | 1.41µM
COc1ccc(C(=O)N/N=C/c2ccc(OC(=O)c3ccccc3)cc2)cc1 | - | -[1.84 µM] | - | ? | - | -
COc1ccc(-c2cc3ccccc3c(=O)o2)cc1 | . | 13µM | . | . | - | .
CCO[C@H]1OC(C(=O)N2CCN(C)CC2)=C[C@@H](c2csc3ccccc23)[C@@H]1CCCO | - | . | - | - | . | -
Cc1cc(NC(=O)/C=C/c2ccccc2Cl)no1 | ? | ? | 2.8µM | - | - | 2.8µM
CCOC(=O)Cc1c(C)nc2c(-c3ccccc3)c(C)nn2c1C | 21µM | - | - | - | - | -
N/C(=N\OC(=O)c1cccs1)c1ccc(Cl)cc1 | 4.8µM | . | - | ? | . | ?
Cc1nc(SCc2ccccc2)nc2c1CCC2 | 17µM | 11µM | ? | ? | - | ?
CC1=C(C(=O)Nc2ccc(C)cc2Cl)C2(CCCCC2)OC1=O | - | - | . | . | . | .
COc1ccccc1/C=C/C=N/n1c(-c2ccccc2)n[nH]c1=S | 15.1µM | . | - | - | . | -
COCCNC(=O)c1ccccc1NC(=O)c1ccc(Cl)c(S(=O)(=O)Nc2ccc(C)cc2C)c1 | - | - | - | - | - | -
SMILES | FLuc modulator | SMN2 splice enh | NPC1 promoter act | ELG1 genotox | Luc counter | Rab9 prom act
COc1ccc(-c2cc3nc4c(c(=O)n3[nH]2)CCC4)cc1 | 4.3µM | 10µM | ? | ? | - | 2.8µM
COCCN(C(=O)c1ccco1)c1nc(-c2ccccc2)cs1 | - | . | - | - | . | -
CCOC(=O)c1cc(-c2ccccc2)nc2nc(N3CCCCC3)sc12 | - | - | - | - | - | -
CCCCc1nnc(NC(=O)c2oc3ccc(OC)cc3c2C)s1 | - | . | - | - | . | -
COc1ccccc1NS(=O)(=O)c1cc(NC(=O)CNC(=O)c2ccccc2)ccc1C | - | - | - | - | - | -
CCOc1ccc(NC(=O)CCNS(=O)(=O)c2cccc3nsnc23)cc1 | - | - | - | - | . | -
O=C(Oc1ccc(/C=N/O)cc1)c1ccccc1 | 12µM | - | - | - | - | ?
COc1ccc(S(=O)(=O)N2CCCC(C(=O)NCc3ccco3)C2)cc1OC (stereo unspecified) | - | . | - | - | . | -
CCOC(=O)c1cnc2c([N+](=O)[O-])cnn2c1C | - | - | - | - | - | -

High-throughput results deposited in PubChem BioAssay by National Center for Advancing Translational Sciences (NCATS).
